Measured values as given in PubChem BioAssay (NCI).
The panel holds about 79,000 compounds, 15% with a hit somewhere; the sample as a whole holds those more often. No stated cut-off is given here; in the data, active means growth inhibition above about 70%; inactive means the rest.

Key:
[1] = NCI Yeast Anticancer Drug Screen. Data for the rad50 strain (AID 155);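 further: 0% = growth of vehicle-only cultures of the same strain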; conditions: S. cerevisiae rad50 strain growth inhibition; at 50.0 µM; stronger effect = higher value
How it was run: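 Genetically altered yeast (DNA repair pathway); compound treatment; growth inhibition vs vehicle ctrl.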

[2] = NCI Yeast Anticancer Drug Screen. Data for the mec2-1 strain (AID 157); conditions: S. cerevisiae mec2-1 strain, at 50.0 µM, stronger effect = higher value
How it was run: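 Test agents were screened against the mec2-1 yeast strain, with defined DNA repair or cell cycle alteration. Growth was scored as inhibition against vehicle-only controls.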

[3] = NCI Yeast Anticancer Drug Screen. Data for the sgs1 mgt1 strain (AID 161);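 further: 0% = growth of cultures given vehicle only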; conditions: S. cerevisiae sgs1 mgt1 strain, at 50.0 µM, stronger effect = higher value
How it was run: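 Genetically altered yeast, compound exposure, growth inhibition relative to vehicle.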

[4] = NCI Yeast Anticancer Drug Screen. Data for the cln2 rad14 strain (AID 165);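 further: 0% = growth equal to vehicle treated cultures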; conditions: S. cerevisiae cln2 rad14 strain, at 50.0 µM, stronger effect = higher value
How it was run: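 Growth of compound-exposed yeast (cln2 rad14 genotype) measured and expressed as inhibition relative to vehicle.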

[5] = NCI Yeast Anticancer Drug Screen. Data for the bub3 strain (AID 167); conditions: S. cerevisiae bub3 mutant strain, at 50.0 µM, stronger effect = higher value
How it was run: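 Yeast carrying a defined mutation is treated with each compound, and growth is compared with that of vehicle-exposed cells to give inhibition.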

[6] = NCI Yeast Anticancer Drug Screen. Data for the mlh1 rad18 strain (AID 175); conditions: S. cerevisiae mlh1 rad18 strain growth inhibition; at 50.0 µM; stronger effect = higher value
How it was run: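 In this whole-cell yeast screen, a strain with altered DNA damage repair is challenged with compound, and its growth is measured against matched vehicle-treated controls.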

Measured: growth inhibition

O=P(O)(O)c1ccc(I)cc1
inactive: [1] 10.5% | [2] -30.6% | [3] -12.4% | [4] 0.75% | [5] -20.3% | [6] -5.9%

C=CCN(CC=C)c1nc(N)c2ccc(Cl)cc2n1
inactive: [1] -8% | [2] -8% | [3] -6.65% | [4] -52.4% | [5] -10.8% | [6] -6.45%

O=c1[nH]c(Nc2nc3ccccc3[nH]2)nc(O)c1-c1ccccc1
inactive: [1] -2.85% | [2] -14% | [3] -23.2% | [4] -6.7% | [5] -6.05% | [6] -28.6%

CN1CC(O)CN(C)C1=S
inactive: [1] -9.05% | [2] -8.2% | [3] 1.6% | [4] -34.6% | [5] -7.9% | [6] -5%

O=C(c1ccc(Cl)cc1)c1nnc(Cl)s1
inactive: [1] -4.7% | [2] 2.2% | [3] -6.7% | [4] -10.8% | [5] 24.8% | [6] 2.3%

Cc1ccc2cccc(-c3cccc4ccccc34)c2n1
inactive: [1] 5.3% | [2] 7.9% | [3] 3.4% | [4] -0.05% | [5] -2.35% | [6] 28.8%

CN(C)C(=O)Sc1ccc([N+](=O)[O-])cc1
inactive: [1] 4.75% | [2] -12.8% | [3] -14.6% | [4] -45.5% | [5] 4.6% | [6] -19.8%

Cc1cc(Cl)c2ccc(Cl)c(C)c2n1
inactive: [1] 6.65% | [2] -8.55% | [3] 3.65% | [4] -11.1% | [5] 5.4% | [6] 0.15%

COC(=O)CCSCC(N)C(=O)O (stereo unspecified)
inactive: [1] 1.3% | [2] -2.95% | [3] -13.3% | [4] -39.5% | [5] -0.95% | [6] -18.4%

NOCc1nnc(Nc2ccccc2)s1
inactive: [1] 7.25% | [2] 3.8% | [3] 5.8% | [4] 19.3% | [5] -4.4% | [6] 5.55%

CC1=Nc2ccccc2C1(C)C
inactive: [1] 8.25% | [2] 8.8% | [3] 15% | [4] 21.2% | [5] 4.55% | [6] 9.3%

CCCNc1ncnc2c1ncn2C
inactive: [1] 10.6% | [2] -15% | [3] -3.55% | [4] 7.65% | [5] 7.45% | [6] -4.65%

N#Cc1c(N)c(C(=O)O)nn(-c2cccc(C(F)(F)F)c2)c1=O
inactive: [1] -8.95% | [2] 1.7% | [3] 44% | [4] 10.8% | [5] -11.2% | [6] -15.9%

CC1(C(=O)Sc2ccccc2)OC1(C)c1ccccc1 (stereo unspecified)
inactive: [1] -8.5% | [2] 7.65% | [3] 4.85% | [4] -28.1% | [5] 14.8% | [6] 18.1%

O=C(CC(=O)Nc1ccccc1)NNC(Sc1ccccc1)c1cc(N=Nc2ccc(Br)cc2)ccc1O (stereo unspecified)
inactive: [1] 4.6% | [2] 14.1% | [3] 11.2% | [4] -10% | [5] -2.9% | [6] -4.7%

CC(C)(C)c1cc(-c2cc(C(C)(C)C)nc(N)n2)nc(N)n1
inactive: [1] -4.9% | [2] -14.1% | [3] -14% | [4] -18.7% | [5] -35.3% | [6] -16.4%

O=c1[nH]c2ccc([N+](=O)[O-])cc2nc1/C=C(\O)c1ccccc1
inactive: [1] -9.85% | [2] 14.3% | [3] -24.4% | [4] -31.1% | [5] 3.75% | [6] -46.5%

CCc1nc(N)nc(N)c1-c1ccc(Cl)c(NC(C)=O)c1
inactive: [1] 8.9% | [2] -3.6% | [3] -7.6% | [4] 10.1% | [5] 6.6% | [6] 1.95%

CCOc1ccccc1NC(=O)CC1SC(=Nc2ccc([N+](=O)[O-])cc2)NC1=O (stereo unspecified)
inactive: [1] 24.6% | [2] 20.9% | [3] 10.3% | [4] 10.9% | [5] -13.3% | [6] -12.8%

O=C(Nc1nc(=S)[nH][nH]1)C(=O)C(C(=O)c1ccc2ccccc2c1)C1OC(=O)c2ccccc21 (stereo unspecified)
inactive: [1] 28.6% | [2] 23.3% | [3] -6.5% | [4] -14.3% | [5] 3.75% | [6] 28.8%

CN(C)C=S
inactive: [1] -4.6% | [2] 1.9% | [3] -9.85% | [4] -12.6% | [5] -13.1% | [6] -4%

O=c1oc(=O)c2ccccc2c2ccccc12
inactive: [1] -22.9% | [2] 6.85% | [3] -0.9% | [4] -32.1% | [5] -3.75% | [6] -5.6%

CC(C)(C)OC(=O)N(CCCN)CCCCN(CCCN)C(=O)OC(C)(C)C
inactive: [1] 8.45% | [2] -9.5% | [3] 5.25% | [4] 12.8% | [5] -5.55% | [6] -62%

NC(N)=N/N=C(/c1nc2ccc([N+](=O)[O-])cc2[nH]c1=O)C(O)c1ccco1 (stereo unspecified)
inactive: [1] 10.1% | [2] -25% | [3] 0.25% | [4] 5.95% | [5] -15.3% | [6] 1.7%

C=CCOC(=O)CC(O)(CC(=O)OCC=C)C(=O)OCC=C
inactive: [1] -3.4% | [2] -17.9% | [3] -11.8% | [4] -35.5% | [5] -6.4% | [6] -12.2%

COC(=O)CCc1ccc(NC(=O)OC)cc1
inactive: [1] -1.4% | [2] 20.3% | [3] 10.9% | [4] 11.2% | [5] 14.8% | [6] -4.7%

CC(=O)N1CCN(c2ccccc2Cl)CC1
inactive: [1] -10% | [2] -17.2% | [3] -18.4% | [4] -3.45% | [5] -10.6% | [6] -22.7%

CCOC(=O)CNC(=O)C(Cc1ccccc1)NC(=O)c1ccccc1NC(=O)c1ccccc1 (stereo unspecified)
inactive: [1] 28.8% | [2] 20.8% | [3] 4.3% | [4] 13.3% | [5] 0.7% | [6] 22.2%

Cc1[nH]c(=O)[nH]c1C(=O)c1ccc(-n2ccnc2)cc1
inactive: [1] -1.45% | [2] -9.75% | [3] 16.1% | [4] 16.2% | [5] 5.25% | [6] -9.15%

COc1ccc([N+](=O)[O-])c2c1CONC2(C)C(=O)O (stereo unspecified)
inactive: [1] 8.95% | [2] 16.2% | [3] 8.2% | [4] -4.95% | [5] 3.75% | [6] 16.2%

CC(=O)C1(C)OC(c2ccccc2)=NC1=S (stereo unspecified)
inactive: [1] 7.4% | [2] 14.3% | [3] 7.55% | [4] 14.9% | [5] -5.1% | [6] 9.35%

O=c1ccn(C2OC(CF)C(O)C2O)c(=O)[nH]1 (stereo unspecified)
inactive: [1] 1.8% | [2] -2.85% | [3] -1.4% | [4] 9.05% | [5] 0.7% | [6] -9.9%

NC(=O)C12C3C4C1C1C2C3C41C(N)=O (stereo unspecified)
inactive: [1] 29.1% | [2] 12.4% | [3] -1.7% | [4] 16.5% | [5] -5.8% | [6] 20.6%

O=C1c2ccccc2CC12Cc1ccccc1C2
inactive: [1] 2.05% | [2] -17.4% | [3] -3.85% | [4] -15.3% | [5] -29.7% | [6] 0.15%

FC(F)C(F)(F)N1c2ccccc2Sc2ccccc21
inactive: [1] 27.6% | [2] -6.2% | [3] 19.9% | [4] 6.9% | [5] 27.1% | [6] 60.1%

NC(Cc1cnc[nH]1)C(=O)NCC(=O)O (stereo unspecified)
inactive: [1] -11.4% | [2] -6.2% | [3] -11.8% | [4] -10.2% | [5] 4.3% | [6] -8.95%

CCCCCCCN1C=CCC(S(=O)(=O)N2CCOCC2)=C1
inactive: [1] -15.7% | [2] -7.75% | [3] -11.4% | [4] 3.85% | [5] -16.8% | [6] -2%

CCCNc1ncnc2ncn(C)c12
inactive: [1] 12.4% | [2] -1.6% | [3] -12.9% | [4] 5.05% | [5] 7.35% | [6] 0.35%

COc1ccc(/C(Cl)=C/c2cc(OC)ccc2OC)cc1
inactive: [1] -5.1% | [2] -10.7% | [3] -26.9% | [4] -0.25% | [5] -30.2% | [6] -9.05%

CCC1CN2CCc3cc(OC)c(OC)cc3C2CC1CC1c2cc(OC)c(OC)cc2CCN1C(=O)C1CCCN1 (stereo unspecified)
inactive: [1] -1.45% | [2] -1.45% | [3] 12.1% | [4] 6.85% | [5] 7.65% | [6] -3.4%

NCc1ccccc1F
inactive: [1] -10.2% | [2] -23.9% | [3] 12.3% | [4] 13.7% | [5] -6.75% | [6] 4.15%
